Measured values published in publication PMC12820563, “FoxP3 forms a head-to-head dimer in vivo and stabilizes its multimerization on adjacent microsatellites”.
Over roughly 16,000 sequences, “rpm ratio (pull-down/input)” has its median near 0.5; the highest 2% begin near 5.5. For the sample, the highest values were picked, then their nearest neighbours and some sequences at random.

Target: T1, MBP-FoxP3dN (Mus musculus, UniProt Q99JB6 188-423)
T1 sequence: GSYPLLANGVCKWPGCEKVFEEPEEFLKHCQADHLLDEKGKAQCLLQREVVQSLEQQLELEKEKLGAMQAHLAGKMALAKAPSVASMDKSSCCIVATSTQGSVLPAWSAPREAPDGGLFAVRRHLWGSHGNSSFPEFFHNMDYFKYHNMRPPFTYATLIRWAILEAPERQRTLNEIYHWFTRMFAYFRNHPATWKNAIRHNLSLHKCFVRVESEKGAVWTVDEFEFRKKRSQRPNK
Experiment: PD-seq (MBP pull-down with sequencing); 20 mM Tris-HCl pH 7.5, 100 mM NaCl, 1.5 mM MgCl2, 0.4 uM protein, 0.1 uM dsDNA library, 30 min, room temperature, amylose pull-down; high values mean tight binding
Settings: protein: recombinant; tags: His6-MBP; chain copies: 2; dsDNA, one strand shown
Procedure, shortened: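 E. coli-expressed mouse FoxP3 or FoxP1 fragment, N-terminus removed and tagged with His6-MBP, was used at 0.4 µM against 0.1 µM of a Klenow-filled degenerate double-stranded DNA library. After 30 min at room temperature in Tris pH 7.5 buffer with NaCl and MgCl2, complexes were pulled down on amylose resin and washed three times. Binding is pull-down over input reads-per-million enrichment from pooled replicates of the proteinase K-released, PCR-barcoded, Illumina-sequenced DNA.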

| Sequence | binding signal |
| --- | --- |
| GATGATTGTTCTCCCAGCTGATGAATTATTTGTTTCGAGTAAACAAATTTTCCTAATCTTTCTGTTCAAGCGCCATCTAC | 4.2 RPM ratio (pull-down/input) |
| GATGATTGTTCTCCCAGCTGATGAATTGTTAGGCTCGAGTAAACAAATTTTCCTAATCTTTCTGTTCAAGCGCCATCTAC | 0.88 RPM ratio (pull-down/input) |
| GATGATTGTTCTCCCAGCTGATGAATTGTTTTTGTCGAGTAAACAAATTTTCCTAATCTTTCTGTTCAAGCGCCATCTAC | 4.16 RPM ratio (pull-down/input) |
| GATGATTGTTCTCCCAGCTGATGAATTTAGCCATTCGAGTAAACAAATTTTCCTAATCTTTCTGTTCAAGCGCCATCTAC | 4.73 RPM ratio (pull-down/input) |
| GATGATTGTTCTCCCAGCTGATGAATTGCGCGTGTCGAGTAAACAAATTTTCCTAATCTTTCTGTTCAAGCGCCATCTAC | 4.88 RPM ratio (pull-down/input) |
| GATGATTGTTCTCCCAGCTGATGAATTGGCGAATTCGAGTAAACAAATTTTCCTAATCTTTCTGTTCAAGCGCCATCTAC | 0.898 RPM ratio (pull-down/input) |
| GATGATTGTTCTCCCAGCTGATGAATTAGGCAAATCGAGTAAACAAATTTTCCTAATCTTTCTGTTCAAGCGCCATCTAC | 0.601 RPM ratio (pull-down/input) |
| GATGATTGTTCTCCCAGCTGATGAATTCCTTGCATCGAGTAAACAAATTTTCCTAATCTTTCTGTTCAAGCGCCATCTAC | 0.828 RPM ratio (pull-down/input) |
| GATGATTGTTCTCCCAGCTGATGAATTTTAGCATTCGAGTAAACAAATTTTCCTAATCTTTCTGTTCAAGCGCCATCTAC | 5.97 RPM ratio (pull-down/input) |
| GATGATTGTTCTCCCAGCTGATGAATTTCTGGTGTCGAGTAAACAAATTTTCCTAATCTTTCTGTTCAAGCGCCATCTAC | 0.353 RPM ratio (pull-down/input) |
| GATGATTGTTCTCCCAGCTGATGAATTGAGACTATCGAGTAAACAAATTTTCCTAATCTTTCTGTTCAAGCGCCATCTAC | 0.692 RPM ratio (pull-down/input) |
| GATGATTGTTCTCCCAGCTGATGAATTTAATACATCGAGTAAACAAATTTTCCTAATCTTTCTGTTCAAGCGCCATCTAC | 0.619 RPM ratio (pull-down/input) |
| GATGATTGTTCTCCCAGCTGATGAATTTGCTTTCTCGAGTAAACAAATTTTCCTAATCTTTCTGTTCAAGCGCCATCTAC | 5.95 RPM ratio (pull-down/input) |
| GATGATTGTTCTCCCAGCTGATGAATTTGCCTTTTCGAGTAAACAAATTTTCCTAATCTTTCTGTTCAAGCGCCATCTAC | 2.1 RPM ratio (pull-down/input) |
| GATGATTGTTCTCCCAGCTGATGAATTTGCCTCTTCGAGTAAACAAATTTTCCTAATCTTTCTGTTCAAGCGCCATCTAC | 2.52 RPM ratio (pull-down/input) |
| GATGATTGTTCTCCCAGCTGATGAATTTTCCTTCTCGAGTAAACAAATTTTCCTAATCTTTCTGTTCAAGCGCCATCTAC | 0.258 RPM ratio (pull-down/input) |

| Sequence | binding signal |
| --- | --- |
| GATGATTGTTCTCCCAGCTGATGAATTCCTGTTTTCGAGTAAACAAATTTTCCTAATCTTTCTGTTCAAGCGCCATCTAC | 0.929 RPM ratio (pull-down/input) |
| GATGATTGTTCTCCCAGCTGATGAATTTTGCGCATCGAGTAAACAAATTTTCCTAATCTTTCTGTTCAAGCGCCATCTAC | 1.98 RPM ratio (pull-down/input) |
| GATGATTGTTCTCCCAGCTGATGAATTCACTGCTTCGAGTAAACAAATTTTCCTAATCTTTCTGTTCAAGCGCCATCTAC | 0.345 RPM ratio (pull-down/input) |
| GATGATTGTTCTCCCAGCTGATGAATTGCTCTTGTCGAGTAAACAAATTTTCCTAATCTTTCTGTTCAAGCGCCATCTAC | 0.594 RPM ratio (pull-down/input) |
| GATGATTGTTCTCCCAGCTGATGAATTGTTTTACTCGAGTAAACAAATTTTCCTAATCTTTCTGTTCAAGCGCCATCTAC | 1.55 RPM ratio (pull-down/input) |
| GATGATTGTTCTCCCAGCTGATGAATTTTGGCATTCGAGTAAACAAATTTTCCTAATCTTTCTGTTCAAGCGCCATCTAC | 5.56 RPM ratio (pull-down/input) |
| GATGATTGTTCTCCCAGCTGATGAATTCTTTGCATCGAGTAAACAAATTTTCCTAATCTTTCTGTTCAAGCGCCATCTAC | 0.99 RPM ratio (pull-down/input) |
| GATGATTGTTCTCCCAGCTGATGAATTTGCATCTTCGAGTAAACAAATTTTCCTAATCTTTCTGTTCAAGCGCCATCTAC | 7.16 RPM ratio (pull-down/input) |
| GATGATTGTTCTCCCAGCTGATGAATTGCGACCGTCGAGTAAACAAATTTTCCTAATCTTTCTGTTCAAGCGCCATCTAC | 0.963 RPM ratio (pull-down/input) |
| GATGATTGTTCTCCCAGCTGATGAATTGTGCCTTTCGAGTAAACAAATTTTCCTAATCTTTCTGTTCAAGCGCCATCTAC | 6.1 RPM ratio (pull-down/input) |
| GATGATTGTTCTCCCAGCTGATGAATTGTTTTCTTCGAGTAAACAAATTTTCCTAATCTTTCTGTTCAAGCGCCATCTAC | 4.15 RPM ratio (pull-down/input) |
| GATGATTGTTCTCCCAGCTGATGAATTTGTTGGCTCGAGTAAACAAATTTTCCTAATCTTTCTGTTCAAGCGCCATCTAC | 7 RPM ratio (pull-down/input) |
| GATGATTGTTCTCCCAGCTGATGAATTCCGGGTGTCGAGTAAACAAATTTTCCTAATCTTTCTGTTCAAGCGCCATCTAC | 0.669 RPM ratio (pull-down/input) |
| GATGATTGTTCTCCCAGCTGATGAATTCGCGGAGTCGAGTAAACAAATTTTCCTAATCTTTCTGTTCAAGCGCCATCTAC | 0.23 RPM ratio (pull-down/input) |
| GATGATTGTTCTCCCAGCTGATGAATTTGTGTCGTCGAGTAAACAAATTTTCCTAATCTTTCTGTTCAAGCGCCATCTAC | 5 RPM ratio (pull-down/input) |
